Results: the supplement of paper PMC6555819

Experiments:
Experiment in all cases: PBM binding z-score (relative to random genomic background probes); higher = stronger binding; sequences stand for … in GC…GCGATTGACAGCGTAGAATGAAGG
[1] = system: PPARg:RXRa DBDmut IVT, anti-RXR (DBD mutation: RXRa K156A/R161A, NR concentration 270 nM, RXRa partner concentration 90 nM)
Procedure, shortened: (§1)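 Regression normalization was applied to scanned fluorescence from custom Agilent 4×180K protein-binding microarrays. Before scanning, arrays were incubated 1 h with ligand-free nuclear receptor dimers, and binding was detected with antibodies against each partner (one per run). Binding z-scores use the random background probes as reference.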

[2] = system: PPARg:RXRa IVT, anti-PPARg (NR concentration 270 nM, RXRa partner concentration 90 nM)
Procedure, shortened: as §1

[3] = system: PPARg DBDmut:RXRa IVT, anti-PPARg (DBD mutation: PPARg1 K132A/R137A, NR concentration 270 nM, RXRa partner concentration 90 nM)
Procedure, shortened: as §1

[4] = system: PPARg DBDmut IVT, anti-PPARg (DBD mutation: PPARg1 K132A/R137A, NR concentration 270 nM)
Procedure, shortened: as §1

[5] = system: PPARg homodimer (NR concentration 180 nM)
Procedure, shortened: as §1

[6] = system: PXR:RXRa (NR concentration 270 nM, RXRa partner concentration 90 nM)
Procedure, shortened: as §1

[7] = system: PXR homodimer (NR concentration 270 nM)
Procedure, shortened: as §1

[8] = system: RARa:RXR (NR concentration 270 nM, RXRa partner concentration 90 nM)
Procedure, shortened: as §1

[9] = system: RARa homodimer (NR concentration 270 nM)
Procedure, shortened: as §1

[10] = system: RARb:RXRa (NR concentration 270 nM, RXRa partner concentration 90 nM)
Procedure, shortened: as §1

Sequence | PBM binding z-score [1] | PBM binding z-score [2] | PBM binding z-score [3] | PBM binding z-score [4] | PBM binding z-score [5] | PBM binding z-score [6] | PBM binding z-score [7] | PBM binding z-score [8] | PBM binding z-score [9] | PBM binding z-score [10]
CCTTACGGGTCACTGACAAGTTATAGCATTTGGA | 3.61 | 3.76 | 0.661 | 0.743 | 2.03 | 2.77 | -0.0294 | 3.98 | 1.19 | 3.81
GCTAGGTGGTCAGTAAAAGGTCACACACCGGTCG | 0.659 | 2.52 | 0.634 | 0.226 | 4.93 | 5.02 | 1.22 | 5.97 | 2.31 | 4.34
CCGAGTAGGTTATGGGGCTTTCAGGCAACGGTGA | 3.12 | 2.84 | -0.365 | -0.667 | 0.638 | -0.191 | -0.0344 | -0.019 | 0.153 | 0.525
ACTAGTTGGTCAGCTGACGTCACACACAATTCGG | 0.857 | 0.972 | 0.728 | 0.709 | 0.152 | 0.163 | -0.648 | 0.0415 | 0.251 | 0.952
ATCGCTAGGTAAGACTCAGTTCAGTGAAGAACGC | -0.311 | -0.264 | -0.423 | -0.364 | -0.443 | 0.322 | 0.471 | -0.577 | -0.519 | -0.283
ACTAGCAGGCCAATGGTCACTCAAGATTAGTCCG | 0.92 | 0.714 | -0.0875 | -0.449 | 0.0967 | -0.626 | -0.69 | -0.449 | -0.683 | 0.677
CCTACTGGGCCATTCAGAGGTCATTGCTCATATG | 4.61 | 4.29 | -0.1 | -0.505 | 1.87 | 4.7 | 2.5 | 4.24 | 0.689 | 3.01
AGAATGAGGTTAAGATCATGGAAACAGAATACAT | 2.36 | 2.7 | 1.78 | 1.04 | 0.572 | 1.24 | 0.274 | 1.79 | 0.586 | 1.68
CCTACTAGTTGACCATAAGGGCAACCGAAGCTCG | 0.2 | 0.479 | 0.235 | -0.627 | 1.22 | 0.406 | 0.317 | 0.81 | 1.01 | 1.39
TCTAGTTGGACACGGAGGTCACACACGACGGGTA | 1.98 | 2.33 | 0.713 | 0.0839 | 2.38 | 4.16 | 1.05 | 4.39 | 1.25 | 3.45
GCTAGCAGGCCATTTCGGTCACTCAATGACGGGC | 0.656 | 0.325 | -0.625 | -0.867 | -0.364 | -0.577 | -0.577 | -0.28 | -1.42 | 1.07
ATCTCTAGATAAAAGTTCAGTGAATCCCGAGGAT | -0.00193 | 0.486 | 1.04 | 0.904 | 1.13 | 1.57 | 1.32 | 0.986 | 0.594 | 2.13
CGTCCCAGGTCAAGGTCAGTGAAAGAGACTCGAA | 2.24 | 3.62 | 0.134 | -0.571 | 3.49 | 4.05 | 1.33 | 4.43 | 2.12 | 5.02
CCAGATAGGTGAGAAGGTAACTCAGCCTCGATTA | 2.53 | 1.72 | -0.37 | -0.16 | 1.05 | 0.0792 | 0.177 | 0.307 | 0.419 | 0.76
ATCGAAAGGTCGAAGGGGAGTATACCCACCCGAA | -0.023 | 1.38 | 1.29 | 0.309 | 1.15 | 2.21 | 0.32 | 2.79 | 0.273 | 3.73
TATAGTTGGTCACGGAGGTCACACACGACGGGTA | 1.03 | 4.52 | 1.35 | 2.08 | 2.56 | 4.66 | 1.06 | 4.48 | 1.98 | 4.09
TCTTGTAGATCAACAGGAGGTTAAGAAGGATCGA | 1.57 | 0.719 | 0.516 | 0.84 | -0.0308 | 0.778 | -0.0185 | 0.915 | -0.325 | 0.474
ACTATTAGTTGACTTAGGTCAACCGATACGACGC | 0.95 | 1.72 | 1.38 | 1.44 | 2.81 | 2.2 | 1.29 | 2.59 | 1.55 | 2.73
CAAACTAGGTCATGAGGTCAAAGTCCGCTTCCCG | 8.1 | 8.5 | 2.32 | 1.99 | 5.08 | 5.91 | 4.28 | 6.92 | 2.05 | 5.03
